The values below come from article PMC11062922 (Nature Chemical Biology, 2023).

The subject of one assay is FLT3. Details: species or system human, MV4-11 + K-562 + COLO205 + SK-N-BE2 + OVCAR-8. As to conditions: read-out: apparent Kd, n = 1.
For the next assay, the system named is FLT4. Details: species or system human, MV4-11 + K-562 + COLO205 + SK-N-BE2 + OVCAR-8. As to conditions: read-out: apparent Kd, n = 1.
Another assay deals with PDGFRB. Further details: species or system human, MV4-11 + K-562 + COLO205 + SK-N-BE2 + OVCAR-8. As to conditions: read-out: apparent Kd, compound concentrations: 100 nM and 1000 nM (sheet 'Samples'), n = 1.
In the next assay the test system is PIP4K2C. Further details: species or system human, MV4-11 + K-562 + COLO205 + SK-N-BE2 + OVCAR-8. As to conditions: read-out: apparent Kd; compound concentrations: 100 nM and 1000 nM (sheet 'Samples'), CATDS: 0.16088368333560399; n = 1.
For a further assay, the target named is Q6ZSR9 (human, UniProt Q6ZSR9). Details: species or system MV4-11 + K-562 + COLO205 + SK-N-BE2 + OVCAR-8. As to conditions: read-out: apparent Kd; compound concentrations: 100 nM and 1000 nM (sheet 'Samples'), CATDS: 0.15174967066440201; n = 1.
Sequence of Q6ZSR9 (Q6ZSR9 whole entry, looked up): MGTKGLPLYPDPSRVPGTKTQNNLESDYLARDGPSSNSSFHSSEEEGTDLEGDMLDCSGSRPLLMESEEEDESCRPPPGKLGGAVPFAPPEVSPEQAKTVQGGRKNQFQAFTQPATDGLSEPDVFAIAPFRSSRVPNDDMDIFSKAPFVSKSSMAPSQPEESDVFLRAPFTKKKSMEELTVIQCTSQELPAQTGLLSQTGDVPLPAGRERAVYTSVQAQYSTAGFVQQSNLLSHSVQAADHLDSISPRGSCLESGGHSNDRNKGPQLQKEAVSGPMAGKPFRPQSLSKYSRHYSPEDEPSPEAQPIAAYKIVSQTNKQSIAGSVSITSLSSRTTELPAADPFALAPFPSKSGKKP
A further assay concerns MAP3K1. Further details: species or system human, MV4-11 + K-562 + COLO205 + SK-N-BE2 + OVCAR-8. As to conditions: read-out: apparent Kd; compound concentrations: 100 nM and 1000 nM (sheet 'Samples'), CATDS: 0.23263789115969999; n = 1.
Another assay relates to TTN. Details: species or system human, MV4-11 + K-562 + COLO205 + SK-N-BE2 + OVCAR-8. As to conditions: read-out: apparent Kd; compound concentrations: 100 nM and 1000 nM (sheet 'Samples'), CATDS: 0.29545284543589501; n = 1.
For another assay, the system named is MAP3K11. Further details: species or system human, MV4-11 + K-562 + COLO205 + SK-N-BE2 + OVCAR-8. As to conditions: read-out: apparent Kd; compound concentrations:100 nM and 1000 nM (sheet 'Samples'); n = 1.
The next assay deals with PRKCA. Further details: species or system human, MV4-11 + K-562 + COLO205 + SK-N-BE2 + OVCAR-8. As to conditions: read-out: apparent Kd, n = 1.
In the next assay the test system is PRKCB. Details: species or system human, MV4-11 + K-562 + COLO205 + SK-N-BE2 + OVCAR-8. As to conditions: read-out: apparent Kd; compound concentrations:100 nM and 1000 nM (sheet 'Samples'); n = 1.
The next assay deals with RET. Further details: species or system human, MV4-11 + K-562 + COLO205 + SK-N-BE2 + OVCAR-8. As to conditions: read-out: apparent Kd; compound concentrations:100 nM and 1000 nM (sheet 'Samples'); n = 1.
In the next assay the test system is STRADA. Details: species or system human, MV4-11 + K-562 + COLO205 + SK-N-BE2 + OVCAR-8. As to conditions: read-out: apparent Kd; compound concentrations:100 nM and 1000 nM (sheet 'Samples'); n = 1.
In another assay the test system is GAK. Details: species or system human, MV4-11 + K-562 + COLO205 + SK-N-BE2 + OVCAR-8. As to conditions: read-out: apparent Kd; compound concentrations: 100 nM and 1000 nM (sheet 'Samples'), CATDS: 0.59760522623710299; n = 1.
The test system of another assay is NQO1. Details: species or system human, MV4-11 + K-562 + COLO205 + SK-N-BE2 + OVCAR-8. As to conditions: read-out: apparent Kd; compound concentrations: 100 nM and 1000 nM (sheet 'Samples'), CATDS: 0.42980166948746801; n = 1.
The next assay deals with GSK3A. Further details: species or system human, MV4-11 + K-562 + COLO205 + SK-N-BE2 + OVCAR-8. As to conditions: read-out: apparent Kd, n = 1.
The test system of a further assay is GSK3B. Further details: species or system human, MV4-11 + K-562 + COLO205 + SK-N-BE2 + OVCAR-8. As to conditions: read-out: apparent Kd, n = 1.
A further assay concerns PRKCD. Details: species or system human, MV4-11 + K-562 + COLO205 + SK-N-BE2 + OVCAR-8. As to conditions: read-out: apparent Kd; compound concentrations:100 nM and 1000 nM (sheet 'Samples'); n = 1.
The test system of another assay is PRKCQ. Details: species or system human, MV4-11 + K-562 + COLO205 + SK-N-BE2 + OVCAR-8. As to conditions: read-out: apparent Kd; compound concentrations:100 nM and 1000 nM (sheet 'Samples'); n = 1.
A further assay deals with RPS6KA6. Details: species or system human, MV4-11 + K-562 + COLO205 + SK-N-BE2 + OVCAR-8. As to conditions: read-out: apparent Kd; compound concentrations:100 nM and 1000 nM (sheet 'Samples'); n = 1.
Another assay concerns RPS6KB1. Details: species or system human, MV4-11 + K-562 + COLO205 + SK-N-BE2 + OVCAR-8. As to conditions: read-out: apparent Kd; compound concentrations:100 nM and 1000 nM (sheet 'Samples'); n = 1.
The test system of a further assay is JAK2. Details: species or system human, MV4-11 + K-562 + COLO205 + SK-N-BE2 + OVCAR-8. As to conditions: read-out: apparent Kd; compound concentrations:100 nM and 1000 nM (sheet 'Samples'); n = 1.
In the next assay the test system is ICK. Details: species or system human, MV4-11 + K-562 + COLO205 + SK-N-BE2 + OVCAR-8. As to conditions: read-out: apparent Kd; compound concentrations: 100 nM and 1000 nM (sheet 'Samples'), CATDS: 0.23248137577465; n = 1.
The mark [1] stands for this setting: compound concentrations:100 nM and 1000 nM (sheet 'Samples').

Structures are written as SMILES. Read-outs that look alike come from different tables or passages of the source.

For `COc1cc(Nc2ncc(-c3ccccc3)o2)cc(OC)c1OC` [GW627512B], the potency estimated from few doses was 20.2 nM in the assay with FLT3 (compound concentrations: 100 nM and 1000 nM (sheet 'Samples'), CATDS: 0.90210431278154302); 1850 nM in the assay on FLT4 (compound concentrations: 100 nM and 1000 nM (sheet 'Samples'), CATDS: 0.159173325469706); 858 nM in the assay with PDGFRB (CATDS: 0.20817935834978499); 1790 nM with PIP4K2C; 2170 nM with Q6ZSR9.

Take `O=C(Nc1n[nH]c2nc(-c3ccco3)c(Br)cc12)c1ccc(CN2CCCC2)cc1.O=C(O)[C@H](O)[C@@H](O)C(=O)O` [SB-742352-AC]: the potency estimated from few doses is 1550 nM in the assay on FLT3 (compound concentrations: 100 nM and 1000 nM (sheet 'Samples'), CATDS: 0.23628807978612301); 1600 nM in the assay with MAP3K1; 1430 nM with PDGFRB (CATDS: 0.24481499220571501); 1010 nM in the assay with TTN.

On to `CN(C)C/C=C/C(=O)Nc1ccc(C(=O)Nc2cccc(Nc3ncc(Cl)c(-c4c[nH]c5ccccc45)n3)c2)cc1` [THZ1], for which the potency estimated from few doses was 1310 nM in the assay on FLT3 (setting [1]); 904 nM with FLT4 (setting [1]); 743 nM in the assay on MAP3K11; 191 nM in the assay on PRKCA (setting [1]); 727 nM in the assay with PRKCB; 921 nM in the assay on RET. Further, the potency estimated from few doses in the assay on STRADA was 2370 nM.

As to `C#Cc1cccc(Nc2ncnc3ccc(OCCCCNCCS(C)(=O)=O)cc23)c1` [GW680191X], the potency estimated from few doses with GAK is 804 nM; in the assay on NQO1 it was 1580 nM.

Regarding `COc1ccc(Nc2ncc(-c3ccccc3)o2)cc1OC.Cl` [GW575533A], the potency estimated from few doses in the assay on FLT3 (compound concentrations: 100 nM and 1000 nM (sheet 'Samples'), CATDS: 0.92036474930911705) is 4.09 nM; with PDGFRB (CATDS: 0.343232825956933) it was 90.5 nM.

For `CN(C)CC1CCn2c(c(C3=C(c4cn(C)c5ccccc45)C(=O)NC3=O)c3ccccc32)C1` (centres unmarked) [RO0318830-000], the potency estimated from few doses in the assay on GSK3A (setting [1]) was 43.8 nM; in the assay with GSK3B (setting [1]), 53.4 nM; with PRKCA (compound concentrations: 100 nM and 1000 nM (sheet 'Samples'), CATDS: 0.195929094272485), 30.2 nM; with PRKCB, 88.5 nM; with PRKCD it was 34.5 nM; with PRKCQ, 123 nM. In addition, the potency estimated from few doses was 56.8 nM in the assay on RPS6KA6 and 1600 nM in the assay with RPS6KB1.

With `O=C(Nc1cccnc1)c1cc(-c2ccnc(F)c2)ccc1OCc1ccccc1` [GSK2578215], the potency estimated from few doses in the assay on JAK2 is 322 nM.

For the compound `COc1cccc2c1c(C1=C(c3cn(C)c4ccccc34)C(=O)NC1=O)cn2C` [RO0317494-000], the potency estimated from few doses with GSK3A (compound concentrations: 100 nM and 1000 nM (sheet 'Samples'), CATDS: 0.489076637072761) was 149 nM; in the assay with GSK3B (compound concentrations: 100 nM and 1000 nM (sheet 'Samples'), CATDS: 0.37680240996491099), 241 nM; with ICK it was 912 nM.
